Among all 5,500 compounds or so, about 2,000 (36%) were called active. Roughly 18% stayed inconclusive and do not appear here. Cut-off read from the data, not from the text of the source: active = normalized growth mostly below about 0.91 (no sharp cut-off); inconclusive = no clear call, values can overlap the other calls; inactive = mostly above about 0.92. The list shows a part of the results.
Experiment: chemical genetic growth profiling, strain panel (AID 1159580);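 note: tested at 20 µM; growth read once vehicle control cultures reached saturation at 30 °C; 1 = growth at the plate median or of vehicle wells; lower values mean less growth of the strain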
Settings: growth OD
[1] = S. cerevisiae deletion strains, locus YDR150W, strain NUM1, active compounds read low
[2] = S. cerevisiae deletion strains, locus YGR078C, strain PAC10, active compounds read low
[3] = S. cerevisiae deletion strains, locus YNL128W, strain TEP1, active compounds read low
[4] = S. cerevisiae deletion strains, locus YNL153C, strain GIM3, active compounds read low
[5] = S. cerevisiae deletion strains, locus YNL322C, strain KRE1, active compounds read low

Measured: normalized growth

CCOC(=O)CC(SP(=S)(OC)OC)C(=O)OCC (stereo not drawn)
inactive: S. cerevisiae deletion strains, locus YAL013W, strain DEP1, active compounds read low 1.02 | S. cerevisiae deletion strains, locus YBR021W, strain FUR4, active compounds read low 1.01 | S. cerevisiae deletion strains, locus YBR229C, strain ROT2, active compounds read low 1.01 | S. cerevisiae deletion strains, locus YCL029C, strain bik1, active compounds read low 1.01 | S. cerevisiae deletion strains, locus YDL035C, strain GPR1, active compounds read low 1.02 | S. cerevisiae deletion strains, locus YDL074C, strain BRE1, active compounds read low 0.996 | S. cerevisiae deletion strains, locus YDL101C, strain DUN1, active compounds read low 1 | S. cerevisiae deletion strains, locus YDL134C, strain PPH21, active compounds read low 1.01 | S. cerevisiae deletion strains, locus YDL185W, strain tfp1, active compounds read low 1.02 | S. cerevisiae deletion strains, locus YDL192W, strain arf1, active compounds read low 1 | S. cerevisiae deletion strains, locus YDR101C, strain arx1, active compounds read low 0.998 | [1] 0.996 | S. cerevisiae deletion strains, locus YDR162C, strain NBP2, active compounds read low 1.01 | S. cerevisiae deletion strains, locus YDR318W, strain mcm21, active compounds read low 1.02 | S. cerevisiae deletion strains, locus YDR388W, active compounds read low 1.01 | S. cerevisiae deletion strains, locus YDR502C, strain sam2, active compounds read low 0.998 | S. cerevisiae deletion strains, locus YEL061C, strain CIN8, active compounds read low 1.01 | S. cerevisiae deletion strains, locus YER110C, active compounds read low 1.01 | S. cerevisiae deletion strains, locus YER155C, strain BEM2, active compounds read low 1.02 | S. cerevisiae deletion strains, locus YER167W, strain BCK2, active compounds read low 1.02 | S. cerevisiae deletion strains, locus YGL078C, strain dbp3, active compounds read low 0.998 | S. cerevisiae deletion strains, locus YGL086W, strain mad1, active compounds read low 1 | S. cerevisiae deletion strains, locus YGL248W, strain PDE1, active compounds read low 1.01 | [2] 1.01 | S. cerevisiae deletion strains, locus YGR135W, strain pre9, active compounds read low 0.994 | S. cerevisiae deletion strains, locus YGR229C, strain SMI1, active compounds read low 1.02 | S. cerevisiae deletion strains, locus YGR252W, strain gcn5, active compounds read low 1 | S. cerevisiae deletion strains, locus YHR030C, strain SLT2, active compounds read low 1.02 | S. cerevisiae deletion strains, locus YHR079C, strain IRE1 (second series), active compounds read low 1.01 | S. cerevisiae deletion strains, locus YHR094C, strain hxt1, active compounds read low 1.01 | S. cerevisiae deletion strains, locus YHR129C, strain ARP1, active compounds read low 1.02 | S. cerevisiae deletion strains, locus YHR200W, strain rpn10, active compounds read low 1.01 | S. cerevisiae deletion strains, locus YIL066C, strain RNR3, active compounds read low 1.04 | S. cerevisiae deletion strains, locus YIL073C, strain SPO22, active compounds read low 1.09 | S. cerevisiae deletion strains, locus YIL125W, strain kgd1, active compounds read low 0.998 | S. cerevisiae deletion strains, locus YIR030C, strain dcg1, active compounds read low 1 | S. cerevisiae deletion strains, locus YJL095W, strain BCK1, active compounds read low 1.02 | S. cerevisiae deletion strains, locus YJL134W, strain LCB3, active compounds read low 1.01 | S. cerevisiae deletion strains, locus YJL168C, strain set2, active compounds read low 1.01 | S. cerevisiae deletion strains, locus YJL187C, strain SWE1 (second series), active compounds read low 1.01 | S. cerevisiae deletion strains, locus YJR043C, strain POL32, active compounds read low 1.01 | S. cerevisiae deletion strains, locus YJR075W, strain HOC1, active compounds read low 1.01 | S. cerevisiae deletion strains, locus YKL009W, strain mrt4, active compounds read low 1.01 | S. cerevisiae deletion strains, locus YKL068W, active compounds read low 1.01 | S. cerevisiae deletion strains, locus YKL085W, strain MDH1 (second series), active compounds read low 1.01 | S. cerevisiae deletion strains, locus YKL085W, strain MDH1, active compounds read low 1.01 | S. cerevisiae deletion strains, locus YKL190W, strain CNB1, active compounds read low 1.01 | S. cerevisiae deletion strains, locus YKR001C, strain vps1, active compounds read low 1.02 | S. cerevisiae deletion strains, locus YLR039C, strain RIC1, active compounds read low 1.06 | S. cerevisiae deletion strains, locus YLR058C, strain SHM2, active compounds read low 1.02 | S. cerevisiae deletion strains, locus YLR102C, strain apc9, active compounds read low 1.01 | S. cerevisiae deletion strains, locus YLR262C, strain YPT6, active compounds read low 1.04 | S. cerevisiae deletion strains, locus YLR268W, strain sec22, active compounds read low 0.997 | S. cerevisiae deletion strains, locus YLR330W, strain CHS5, active compounds read low 1.01 | S. cerevisiae deletion strains, locus YLR342W, strain FKS1 (second series), active compounds read low 1.07 | S. cerevisiae deletion strains, locus YLR371W, strain rom2, active compounds read low 1.01 | S. cerevisiae deletion strains, locus YLR418C, strain cdc73, active compounds read low 0.988 | S. cerevisiae deletion strains, locus YML016C, strain PPZ1, active compounds read low 1.01 | S. cerevisiae deletion strains, locus YML032C, strain rad52, active compounds read low 1 | S. cerevisiae deletion strains, locus YML124C, strain tub3, active compounds read low 1.01 | S. cerevisiae deletion strains, locus YMR078C, strain ctf18, active compounds read low 1.02 | S. cerevisiae deletion strains, locus YMR223W, strain ubp8, active compounds read low 1.01 | S. cerevisiae deletion strains, locus YMR263W, strain SAP30, active compounds read low 1.01 | S. cerevisiae deletion strains, locus YMR307W, strain GAS1, active compounds read low 1.05 | S. cerevisiae deletion strains, locus YNL067W, strain RPL9B, active compounds read low 0.998 | [3] 1 | [4] 1.01 | S. cerevisiae deletion strains, locus YNL233W, strain BNI4, active compounds read low 1 | S. cerevisiae deletion strains, locus YNL250W, strain rad50, active compounds read low 1.01 | S. cerevisiae deletion strains, locus YNL271C, strain bni1, active compounds read low 1.02 | S. cerevisiae deletion strains, locus YNL298W, strain CLA4, active compounds read low 1.02 | S. cerevisiae deletion strains, locus YNL307C, strain MCK1, active compounds read low 1.02 | [5] 1.01 | S. cerevisiae deletion strains, locus YNR052C, strain pop2, active compounds read low 1 | S. cerevisiae deletion strains, locus YOL006C, strain TOP1, active compounds read low 1.02 | S. cerevisiae deletion strains, locus YOL012C, strain htz1 0.831 | S. cerevisiae deletion strains, locus YOL147C, strain pex11, active compounds read low 1.01 | S. cerevisiae deletion strains, locus YOR061W, strain CKA2, active compounds read low 1 | S. cerevisiae deletion strains, locus YOR069W, strain VPS5, active compounds read low 1.01 | S. cerevisiae deletion strains, locus YOR136W, strain idh2, active compounds read low 1 | S. cerevisiae deletion strains, locus YOR144C, strain elg1, active compounds read low 1 | S. cerevisiae deletion strains, locus YOR184W, strain ser1, active compounds read low 1.02 | S. cerevisiae deletion strains, locus YOR316C, strain cot1, active compounds read low 1 | S. cerevisiae deletion strains, locus YPL055C, strain LGE1, active compounds read low 1 | S. cerevisiae deletion strains, locus YPL241C, strain CIN2, active compounds read low 1.01 | S. cerevisiae deletion strains, locus YPR119W, strain clb2, active compounds read low 1 | S. cerevisiae deletion strains, locus YPR141C, strain kar3, active compounds read low 1 | S. cerevisiae deletion strains, locus YPR163C, strain tif3, active compounds read low 1.01 | S. cerevisiae deletion strains, locus YPR167C, strain met16, active compounds read low 1.01 | S. cerevisiae deletion strains, strain wtn01, active compounds read low 0.996 | S. cerevisiae strains, strain wild type, active compounds read low 1.01

CCCOC(=O)c1c(-c2ccccc2)nc(CC)c(C(=O)SCC)c1CCC
inactive: S. cerevisiae deletion strains, locus YAL040C, strain CLN3, active compounds read low 1.04 | S. cerevisiae deletion strains, locus YCL061C, strain MRC1 (second series), active compounds read low 1 | [1] 1.01 | S. cerevisiae deletion strains, locus YDR363W, strain ESC2, active compounds read low 0.982 | S. cerevisiae deletion strains, locus YER002W, strain NOP16, active compounds read low 1.01 | [2] 0.974 | [3] 1.09 | [4] 1.02 | S. cerevisiae deletion strains, locus YNL197C, strain WHI3, active compounds read low 1.02 | S. cerevisiae deletion strains, locus YNL224C, strain SQS1, active compounds read low 1.04 | [5] 0.993 | S. cerevisiae deletion strains, locus YOR083W, strain WHI5 (second series), active compounds read low 1.09

— PubChem BioAssay AID1159580 (chemical genetic matrix, 2015)
